Measured values from PubChem BioAssay (NCI).
The panel holds about 83,000 compounds, 20% with a hit somewhere; the sample as a whole holds those more often.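 Results are percent growth after 48 hours of single-concentration exposure. 100 means growth as in untreated cells, lower positive values show inhibition; negative values down to -100 show cell death.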 Unmarked numbers belong to inactive results. Calls of active or inactive are those of the source. Rule for the calls: active = growth percent below 10; inactive = the rest.

System: SNB-75 CNS
Assay: NCI-60 one-dose screen, 48 h (100 = growth as untreated, 0 = no growth, -100 = all killed)
Settings: 10 µM unless noted

Compound	growth
CSc1nnc(-c2cc3c([nH]c4ccccc43)c(-c3cccc(O)c3)n2)n1-c1ccccc1	5.14% (active)
Nc1cc(C(=O)NC[C@H]2CN(c3ccc(N4CCC(C(=O)O)CC4)cc3)C(=O)O2)ccc1Cl	84.8%
CC(C)(Sc1cc(C(C)(C)C)c(OC(=O)CCCC(=O)O)c(C(C)(C)C)c1)Sc1cc(C(C)(C)C)c(OC(=O)CCCC(=O)O)c(C(C)(C)C)c1	68%
C=CCn1c(SCC(=O)Nc2ccc(C(=O)/C=C/c3ccc(Cl)cc3)cc2)nnc1-c1ccc(Br)cc1	75.6%
CCOC(=O)c1nn(-c2ccc(S(N)(=O)=O)cc2)c2nc(C)cc(=O)n12	94.8%
CN(C)CCNC(=O)c1cc2c3cc(Cl)ccc3[nH]c2c2ncccc12	44.7%
COc1ccccc1NC(=O)N=Nc1c(O)[nH]c2ccccc12	82.7%
CC(=O)N1N=C(c2ccc(C(F)(F)F)c(F)c2)CC1c1[nH]c(C)c(C(=O)NCC(F)(F)F)c1C (stereo not given)	-8.37% (active)
O=C(/C=C(/C=C/c1ccc2[nH]ccc2c1)OB(F)F)/C=C/c1ccc2[nH]ccc2c1	23.1%
CCOC(=O)c1cc2c(n1Cc1cc(OC)c(OC)c(OC)c1)-c1nc(N)sc1CCC2	60.3%
N#Cc1ccc(O)c(C2=NCC(c3ccccc3)O2)c1 (stereo not given)	74.9%
CC(=O)c1c(C)nc(SCC(=O)Nc2cccc(O)c2)n1-c1ccc(Cl)cc1	62.8%
O=C(Nc1cccc2ccccc12)NC1CC1	83.6%
CCOC(=O)c1c2c(n3cccc(F)c13)C(=O)c1ncccc1C2=O	28.7%
O=c1c2ccccc2n2cnc3ccc(Cl)c1c32	100%
CC(C)c1ccc(-n2c(=S)[nH]c3sc4cc(O)ccc4c3c2=O)cc1	85.9%
N#Cc1c(-c2ccccc2)cc(-c2ccccc2)n(CCCC(=O)Nc2ccccc2N)c1=O	-9.01% (active)
COc1cc2c(cc1OCCCN1CCN(CCCOc3cc4c(cc3OC)C(=O)N3CCC[C@H]3C=N4)CC1)C=CC(C)(C)O2	-98.2% (active)
CCC(C(=O)[C@@H](C)[C@@H](O)[C@H](C)[C@@H]1O[C@@H]([C@@H](CC)C(=O)ONC(=O)c2ccccc2)CC[C@@H]1C)[C@H]1O[C@]2(C=CC(=O)[C@]3(CC[C@@](C)([C@H]4CC[C@](O)(CC)[C@H](C)O4)O3)O2)[C@H](C)C[C@@H]1C (stereo not given in full)	27.6%
CN1C(=O)/C(=C\c2nc([P+](c3ccccc3)(c3ccccc3)c3ccccc3)c(N3CCOCC3)o2)SC1=S	92.1%

Compound	growth
COc1ccc(/C=C/C(=O)c2cccc(OCCCCOc3cccc(C(=O)/C=C/c4ccc(OC)c(OC)c4)c3)c2)cc1OC	67.8%
O=S(=O)(Nc1cc(Cl)ccc1Cl)c1ccc(-c2cnc(C3CC3)o2)cc1	-8.98% (active)
C=C1C(=O)O[C@H]2[C@H]1CC/C(COC(=O)c1cc3ccccc3s1)=C\CC[C@@]1(C)O[C@@H]21	-7.28% (active)
N=C(N)c1ccc(-c2ccc(-c3ccccc3)o2)cc1	19.8%
c1cnc2c(-c3nc4ccc5[nH]ncc5c4c4c3CCCC4)c[nH]c2c1	57.8%
Cc1nc2sc(C(=O)Nc3cccc(Br)c3)c(N)c2cc1C(O)c1ccccc1 (stereo not given)	55.4%
Cn1ccnc1C(=O)/C=C/c1ccc(CC(=O)Nc2cc(C(F)(F)F)cc(C(F)(F)F)c2)cc1	58.3%
C=C1C(=O)O[C@H]2[C@H]1CC/C(Cn1cc(-c3ccccc3)nn1)=C\CC[C@@]1(C)O[C@@H]21	64.2%
Oc1c(I)cc(I)cc1CNCc1ccccn1	75.6%
CCOC(=O)c1cc2c(n1C)-c1nc(NC(C)=O)sc1CCC2	71.4%
COc1c(C(=O)Nc2ccc(C)c(Br)c2)ccc2ccccc12	88.4%
O=C(Nc1ccc(Oc2cccc(F)c2)c(Cl)c1)c1cccnc1	7.85% (active)
COC12C=C/C(=C(/C(=O)OCc3ccncn3)C(=O)CCCCCCCCC3(OC)C=C/C(=C(/C(=O)OCc4ccncn4)C(=O)CCCCCCCC1)O3)O2	48.7%
COC1=CC(c2ccc[nH]2)=N/C1=C\c1[nH]c(C)c(C(=O)OC(C)C)c1C	-15.7% (active)
O=C(Nc1cccc(Cl)c1)Nc1cccc(Cn2c(=O)[nH]c3ccc(Oc4ncccn4)cc3c2=O)c1	57.8%
Cc1ccc(C)n1-c1ccccc1-n1c(C)ccc1C	87.2%
COc1ccc(/C=C/C(=O)c2ccc(Nc3ccnc4cc(Cl)ccc34)cc2)cc1	102%
CCN(CC)c1ccc(\C=N/N=C(N)/C(N)=N\N=C/c2ccc(N(CC)CC)cc2)cc1	93%
O=[N+]([O-])c1cccc(-c2nc3cc4nc5ccccc5[nH]c4cc3n2)c1	101%
COc1ccc(/C=C(\C#N)n2nnc3cc(Cl)ccc32)cc1	-47.6% (active)
